According to PubChem BioAssay (NCI):
This is part of a sample that, as a whole, favours compounds with a hit. Of some 79,000 tested, about 15% had one in any assay. Rule as the data show it: active = growth inhibition above about 70%; inactive = the rest.

Legend:
[1] = NCI Yeast Anticancer Drug Screen. Data for the rad50 strain (AID 155);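 also: 0% = growth of vehicle-only cultures of the same strain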; settings: S. cerevisiae rad50 strain growth inhibition; at 50.0 µM; active compounds read high
Procedure, shortened: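 Compounds were tested on a yeast strain with an engineered DNA damage repair alteration; the reported value is growth inhibition normalised to vehicle treatment.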

[2] = NCI Yeast Anticancer Drug Screen. Data for the mec2-1 strain (AID 157); settings: S. cerevisiae mec2-1 strain, at 50.0 µM, active compounds read high
Procedure, shortened: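 Mutant yeast (mec2-1) grown with compound; growth inhibition relative to vehicle control reported.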

[3] = NCI Yeast Anticancer Drug Screen. Data for the sgs1 mgt1 strain (AID 161);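 also: 0% = growth of cultures given vehicle only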; settings: S. cerevisiae sgs1 mgt1 strain, at 50.0 µM, active compounds read high
Procedure, shortened: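 Yeast cells carrying a defined DNA-repair defect were exposed to test compounds. Growth inhibition was measured relative to vehicle-treated controls.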

[4] = NCI Yeast Anticancer Drug Screen. Data for the cln2 rad14 strain (AID 165);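 also: 0% = growth equal to vehicle treated cultures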; settings: S. cerevisiae cln2 rad14 strain, at 50.0 µM, active compounds read high
Procedure, shortened: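 Readout is yeast growth inhibition versus vehicle-treated controls, using a strain with cln2 and rad14 alterations exposed to compound.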

[5] = NCI Yeast Anticancer Drug Screen. Data for the bub3 strain (AID 167); settings: S. cerevisiae bub3 mutant strain, at 50.0 µM, active compounds read high
Procedure, shortened: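 Growth of a checkpoint-deficient yeast mutant is measured after compound exposure. Values represent inhibition relative to vehicle.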

[6] = NCI Yeast Anticancer Drug Screen. Data for the mlh1 rad18 strain (AID 175); settings: S. cerevisiae mlh1 rad18 strain growth inhibition; at 50.0 µM; active compounds read high
Procedure, shortened: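 Genetically defined yeast (DNA repair-deficient) exposed to compounds; growth inhibition determined relative to vehicle.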

Measured: growth inhibition

O=C1NC(=S)S/C1=C/c1cn(-c2ccccc2)nn1
inactive: [1] 17.4% | [2] 3.15% | [3] -5.05% | [4] -18.2% | [5] 1.75% | [6] 10.6%

CC12CC3CC(O)(C1)CC(O)(C3)C2
inactive: [1] 7.25% | [2] -11.1% | [3] -1.45% | [4] 22.2% | [5] -8.3% | [6] 4.15%

Cc1ccc(Br)c2c1CCC2=O
inactive: [1] 1.85% | [2] -5.05% | [3] 0.9% | [4] -52.5% | [5] -23% | [6] 1.65%

COc1ccc(NC(=O)ON(C)C)cc1
inactive: [1] 4.45% | [2] -26.6% | [3] 5.15% | [4] -63.1% | [5] 3.75% | [6] -5.75%

CCCCCc1ccc2oc(=O)c3ccc(C)cc3c2c1O
inactive: [1] -9.7% | [2] 8.7% | [3] 16.2% | [4] -16.8% | [5] -25.3% | [6] -5.6%

COc1cc(C(=O)Nc2ccc(N3CCCCC3)cc2)cc(OC)c1OC
inactive: [1] 25.1% | [2] 9.2% | [3] 38.4% | [4] -16.2% | [5] 14.6% | [6] 36.3%

COC(=O)c1nc(=S)[nH]c(C(=O)OC)c1C(=O)c1ccccc1O
inactive: [1] 21.9% | [2] 11.9% | [3] 14.1% | [4] 3.4% | [5] 29.1% | [6] 30%

COC(=O)C1CC=CCC1 (configuration not stated)
inactive: [1] 23.1% | [2] -8.05% | [3] 6.85% | [4] 14.2% | [5] 1.15% | [6] 32.4%

CCOC(=O)NNC(=O)NC12CC3CC(CC(C3)C1)C2
inactive: [1] -16.7% | [2] -7.7% | [3] 5.6% | [4] -24.6% | [5] -3.85% | [6] 1.75%

NC(Cc1ccc(S(=O)(=O)O)cc1)C(=O)NC(Cc1ccc(S(=O)(=O)O)cc1)C(=O)NC(Cc1ccc(S(=O)(=O)O)cc1)C(=O)O (configuration not stated)
inactive: [1] -4.25% | [2] -14.8% | [3] 27.1% | [4] -9.5% | [5] 9.3% | [6] -8.2%

COc1ccc2c(c1)CCCN2c1ccc(N=C(N)N)cc1
inactive: [1] 2.95% | [2] -6.35% | [3] -1.75% | [4] -17.8% | [5] 27.9% | [6] 16.5%

O=C(Nc1cccc([N+](=O)[O-])c1)N1CCCC1
inactive: [1] -7.1% | [2] -16.4% | [3] -7.75% | [4] -3.9% | [5] -7.5% | [6] -20.6%

CN(C)NC1=NS(=O)(=O)c2cc3c(cc2S1)N(N(C)C)C(=O)c1cc2c(cc1N(N(C)C)C3=O)SC(NN(C)C)=NS2(=O)=O
inactive: [1] -6.3% | [2] -22.5% | [3] -14.4% | [4] 2.35% | [5] 16.4% | [6] -2.9%

O=C1OC2(C(F)(F)F)Oc3ccccc3CN2C12CCCCC2 (configuration not stated)
inactive: [1] 17.6% | [2] 35% | [3] 11.4% | [4] 25.1% | [5] 42.5% | [6] 13.2%

CCOC(=O)c1ccc(NCC2CNc3ccccc3N2)cc1 (configuration not stated)
inactive: [1] 36.2% | [2] -11.2% | [3] 17.7% | [4] -8.35% | [5] 23.2% | [6] 18.2%

CC(=O)[O][Ga]([Br])[O]C(C)=O
inactive: [1] 6.3% | [2] 11.8% | [3] 12.3% | [4] 14.4% | [5] 15.7% | [6] 0.5%

O=C1C=C(Nc2ccccc2C(=O)CC(=O)C(=O)Nc2ccc(Cl)cc2)c2ccccc2C1=O
inactive: [1] 5.05% | [2] 0.95% | [3] 6.9% | [4] -3.05% | [5] 42.5% | [6] 9.8%

CC(OC(=O)Nc1ccccc1)c1ccccc1 (configuration not stated)
inactive: [1] 37.2% | [2] 7.9% | [3] 11.9% | [4] 9.9% | [5] 9.2% | [6] 17.4%

C#CCCOC(=O)c1ccccc1OC(C)=O
inactive: [1] -0.8% | [2] -9.55% | [3] -2.3% | [4] 11.5% | [5] 7.15% | [6] 5.15%

Cc1ccc(S(=O)(=O)OCC2OC(C)(C)OC2COS(=O)(=O)c2ccc(C)cc2)cc1 (configuration not stated)
inactive: [1] 25% | [2] -5.65% | [3] 6.7% | [4] -38.6% | [5] 6.2% | [6] 10.3%

COc1ccc2ccc3c(c2c1)C(=O)C(CC(N)=O)C3 (configuration not stated)
inactive: [1] 1.75% | [2] 1.2% | [3] -10.7% | [4] 0.4% | [5] -4.1% | [6] 15%

N#CC1CNC(N)NC1N (configuration not stated)
inactive: [1] -0.1% | [2] 4.8% | [3] -8.05% | [4] -7.95% | [5] 7.35% | [6] 1.65%

COc1cc(C(C)c2cc3c(cc2O)OCO3)cc(OC)c1OC (configuration not stated)
inactive: [1] -31.2% | [2] -26.1% | [3] -15.6% | [4] 8.5% | [5] 26.8% | [6] -16.4%

O=C1OI(OI2OC(=O)c3ccccc32)c2ccccc21 (tested in a mixture with another compound)
inactive: [1] 11.7% | [2] -9.6% | [3] -19.1% | [4] -9.85% | [5] 17.9% | [6] 9.45%

O=C(Cc1ccccc1)NN1C(=O)C(Cl)C1c1cc(Br)ccc1O (configuration not stated)
inactive: [1] 21% | [2] 30.1% | [3] 29.6% | [4] -20.6% | [5] 25.2% | [6] 15.6%

CC(C)CC(NC(=O)CNC(=O)/C=C/c1ccco1)C(N)=O (configuration not stated)
inactive: [1] -16.9% | [2] -29% | [3] -9.2% | [4] -11.2% | [5] -10.1% | [6] -18.5%

NNC(=O)C(O)C(O)C(=O)NN (configuration not stated)
inactive: [1] 8.5% | [2] -6.8% | [3] -20.2% | [4] 46.6% | [5] -8.05% | [6] -8.1%

O=C1c2cccc3c([N+](=O)[O-])ccc(c23)C(=O)N1CCc1ccccn1
inactive: [1] 24.9% | [2] 19.2% | [3] 45.5% | [4] 1.95% | [5] 17.9% | [6] 26.6%

N/C(=N/N=C/C1CCCCC1)NO
inactive: [1] 0.95% | [2] -9.25% | [3] -24.1% | [4] 3.4% | [5] -13.9% | [6] 13.6%

C[C@@H]1CN[C@@H](C)CN1
inactive: [1] -35.2% | [2] -30.3% | [3] -17.4% | [4] -8.25% | [5] -0.6% | [6] 3.8%

C1=COC(C=Nc2ccccc2)CC1 (configuration not stated)
inactive: [1] -12.3% | [2] 13.8% | [3] 4.5% | [4] -18.2% | [5] 15.8% | [6] -12.6%

O=C(O)CCc1nc2ccccc2c(=O)n1Cc1ccccc1
inactive: [1] 11.1% | [2] 10.1% | [3] -7.3% | [4] -6.1% | [5] 2.8% | [6] 10.4%

O=C(O)CCC(NC(=O)c1ccc(Nc2nc3ccc(C(F)(F)F)cc3nc2-c2ccccc2)cc1)C(=O)O (configuration not stated)
inactive: [1] -11.5% | [2] 11.9% | [3] 4.75% | [4] -8.75% | [5] 1.25% | [6] -0.05%

O=C1OC(=O)C2CCCCC12 (configuration not stated)
inactive: [1] 29.9% | [2] -11.9% | [3] -11.4% | [4] -48.3% | [5] 8.95% | [6] 18.9%

CCN=C(N(CC)CC)N(CC)CC
inactive: [1] -12.1% | [2] 10.2% | [3] 2.95% | [4] -24.4% | [5] 62.7% | [6] 4.3%

Cc1cc(N(CCC#N)CCC#N)ccc1/C=C1N=C(/C=C/c2ccccc2)N(c2ccc(S(N)(=O)=O)cc2)C\1=O
inactive: [1] 0.75% | [2] -0.2% | [3] -18.8% | [4] 0.6% | [5] -21.1% | [6] -3.9%

C#CCN(C)Cc1cc(OC)c(OC)c(OC)c1
inactive: [1] -43.2% | [2] -0.75% | [3] 6.55% | [4] -10.9% | [5] 7.65% | [6] 14.4%
